Inconclusive results are not listed. Active and inactive are the calls of the source. How the source made its calls, unless noted: active means hit-call score of the fitted dose curve at least 0.9, where 1 is the maximum; inconclusive means response in the unintended direction; inactive means score below 0.9.

In assay [1] the target is PGR (gene 5241) (UniProt P06401). As to the kind of experiment: TOX21_PR_BLA_Followup_Agonist_ratio: Tox21 HEK293 Progesterone Receptor (PR) Agonism Beta-lactamase Follow-Up Assay, Ratio (AID 2283933). A digest of the protocol: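 Agonist-mode follow-up in HEK293T cells carrying a UAS-driven beta-lactamase reporter, grown in 2% charcoal-stripped serum. Compounds act for 16 hr; activity is the ch2/ch1 cleavage ratio, with same-well CellTiter-Glo viability run in parallel.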
PGR (gene 5241), sequence (P06401 whole entry, looked up): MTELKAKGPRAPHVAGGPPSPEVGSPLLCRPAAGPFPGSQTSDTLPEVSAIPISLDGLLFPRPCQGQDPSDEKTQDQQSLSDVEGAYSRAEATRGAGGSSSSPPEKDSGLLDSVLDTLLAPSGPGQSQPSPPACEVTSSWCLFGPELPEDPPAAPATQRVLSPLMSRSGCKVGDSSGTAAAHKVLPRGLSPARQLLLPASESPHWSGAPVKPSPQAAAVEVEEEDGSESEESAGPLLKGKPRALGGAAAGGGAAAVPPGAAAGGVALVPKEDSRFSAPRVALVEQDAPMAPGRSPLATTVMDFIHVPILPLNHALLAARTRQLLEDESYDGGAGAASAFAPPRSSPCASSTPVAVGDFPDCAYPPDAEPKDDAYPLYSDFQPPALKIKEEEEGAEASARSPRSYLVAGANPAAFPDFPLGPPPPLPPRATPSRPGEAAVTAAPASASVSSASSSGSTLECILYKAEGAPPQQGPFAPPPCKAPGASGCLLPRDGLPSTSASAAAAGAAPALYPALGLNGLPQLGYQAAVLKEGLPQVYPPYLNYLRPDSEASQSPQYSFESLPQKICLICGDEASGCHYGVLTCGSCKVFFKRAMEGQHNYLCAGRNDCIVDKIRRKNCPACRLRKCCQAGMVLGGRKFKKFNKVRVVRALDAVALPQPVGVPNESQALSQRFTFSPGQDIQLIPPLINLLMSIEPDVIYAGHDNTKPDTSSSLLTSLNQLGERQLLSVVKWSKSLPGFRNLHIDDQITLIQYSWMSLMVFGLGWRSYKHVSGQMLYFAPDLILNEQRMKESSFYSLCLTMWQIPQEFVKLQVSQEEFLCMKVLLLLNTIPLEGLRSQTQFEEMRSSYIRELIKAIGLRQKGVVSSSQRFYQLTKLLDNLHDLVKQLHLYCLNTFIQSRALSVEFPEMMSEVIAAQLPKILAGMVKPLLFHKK

Assay [2] shares this target. Briefly: TOX21_PR_BLA_Followup_Antagonist_ratio: Tox21 HEK293 Progesterone Receptor (PR) Antagonism Beta-lactamase Follow-Up Assay, Ratio (AID 2283934). An outline of the steps: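 Antagonist mode used 1 nM R5020 (final) as agonist on a beta-lactamase reporter line in HEK293T cells. Activity was taken from the substrate cleavage ratio after 16 hr exposure.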
The nature of assay [3]: TOX21_PR_BLA_Followup_Agonist_viability: Viability Assessment in the Tox21 HEK293 Progesterone Receptor (PR) Agonism Beta-lactamase Follow-Up Assay (AID 2283935).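 Further: signal loss means lower viability so actives are cytotoxic.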 An outline of the steps:
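Multiplexed viability counter-screen: ATP-coupled luciferase signal measured after 30 min at room temperature, following 16 hr compound treatment of PR-UAS-bla HEK293T cells grown in charcoal-stripped serum.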

The nature of assay [4]: TOX21_PR_BLA_Followup_Antagonist_viability: Viability Assessment in the Tox21 HEK293 Progesterone Receptor (PR) Antagonism Beta-lactamase Follow-Up Assay (AID 2283936).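 Further: hits lower the luminescence signal meaning cytotoxicity.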 A digest of the protocol:
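PR-UAS-bla HEK293T cells (3,000/well, 2% charcoal-stripped FBS) given compound plus R5020 agonist, 16 h at 37C. CellTiter-Glo added after bla read, 30 min at room temperature; luminescence loss indicates cytotoxicity.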

Assay [5] addresses PGR (gene 5241) (UniProt P06401). As to the kind of experiment: TOX21_PR_LUC_Followup_Agonist: Tox21 HEK293 Progesterone Receptor (PR) Agonism Luciferase Follow-Up Assay (AID 2283937; active means hit-call score of the fitted dose curve at least 0.9, where 1 is the maximum; inactive means score below 0.9). An outline of the steps: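 Agonist mode: reporter cells carrying PR-A and luciferase are treated 16 h with test compounds at 37C. Luciferase induction is measured by luminescence and fitted upward against DMSO.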

Assay [6] shares this target. Briefly: TOX21_PR_LUC_Followup_Antagonist: Tox21 HEK293 Progesterone Receptor (PR) Antagonism Luciferase Follow-Up Assay (AID 2283938).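 Further: curve fitted upward as signal gain over DMSO baseline despite antagonist label.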 A digest of the protocol: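 Luciferase reporter in HEK293-PR-A-luc cells: 16 h compound treatment at 37C, ONE-Glo luminescence detection, DMSO as negative control and baseline.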
Assay [7] in a line: CEETOX_H295R_CORTIC_noMTC: CeeTox H295R High-throughput Steroidogenesis Assay for Corticosterone (CORTIC), maximum tolerated concentration (MTC) filtered results only (AID 2283917; active means hit-call score of the fitted dose curve at least 0.9, where 1 is the maximum; inactive means score below 0.9). The following applies: actives raise or lower the signal. A digest of the protocol: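 Following OECD 456 with minor changes, H295R cultures received 10 uM forskolin for 48 h, then test chemical at 0.1% DMSO for 48 h. Media steroids were extracted and measured by LC-MS/MS.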

Assay [8] is described as follows: CEETOX_H295R_DOC_noMTC: CeeTox H295R High-throughput Steroidogenesis Assay for DOC, maximum tolerated concentration (MTC) filtered results only (AID 2283918; active means hit-call score of the fitted dose curve at least 0.9, where 1 is the maximum; inactive means score below 0.9). As to conditions: actives raise or lower the signal. A digest of the protocol:
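11-Deoxycorticosterone secreted by human adrenal H295R cells quantified by HPLC-MS/MS after 48 h chemical exposure (0.1% DMSO), following 48 h 10 uM forskolin prestimulation. Concentrations not filtered by MTT-derived MTC; bidirectional fitting.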

Assay [9] in a line: CEETOX_H295R_ESTRADIOL_noMTC: CeeTox H295R High-throughput Steroidogenesis Assay for Estradiol, maximum tolerated concentration (MTC) filtered results only (AID 2283919; active means hit-call score of the fitted dose curve at least 0.9, where 1 is the maximum; inactive means score below 0.9). The following applies: actives raise or lower the signal. An outline of the steps:
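H295R human adrenal cells pre-stimulated 48 h with 10 uM forskolin, then exposed 48 h to chemical (0.1% DMSO final). Estradiol in medium measured by HPLC-MS/MS after MTBE extraction and dansyl derivatization; bidirectional fit versus DMSO, concentrations not MTT-filtered.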

The nature of assay [10]: CEETOX_H295R_PROG_noMTC: CeeTox H295R High-throughput Steroidogenesis Assay for Progesterone (PROG), maximum tolerated concentration (MTC) filtered results only (AID 2283920; active means hit-call score of the fitted dose curve at least 0.9, where 1 is the maximum; inactive means score below 0.9). As to conditions: actives raise or lower the signal. An outline of the steps:
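H295R cells; forskolin 10 uM x 48 h prestim; test cpd 48 h, 0.1% DMSO final; media progesterone via LC-MS/MS; bidirectional fit vs DMSO; no MTT-based MTC filter applied.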

Assay [11] is described as follows: CEETOX_H295R_ESTRONE_noMTC: CeeTox H295R High-throughput Steroidogenesis Assay for Estrone, maximum tolerated concentration (MTC) filtered results only (AID 2283921; active means hit-call score of the fitted dose curve at least 0.9, where 1 is the maximum; inactive means score below 0.9). The following applies: actives raise or lower the signal. A digest of the protocol: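 H295R cells prestimulated 48 h with 10 uM forskolin, then exposed 48 h to chemical in 0.1% DMSO; medium estrone measured by HPLC-MS/MS after MTBE extraction and dansyl derivatization, fitted bidirectionally versus DMSO without MTT-based MTC filtering.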

Assay [12] in a line: CEETOX_H295R_TESTO_noMTC: CeeTox H295R High-throughput Steroidogenesis Assay for Testosterone (TESTO), maximum tolerated concentration (MTC) filtered results only (AID 2283924; active means hit-call score of the fitted dose curve at least 0.9, where 1 is the maximum; inactive means score below 0.9). The following applies: actives raise or lower the signal. An outline of the steps: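 H295R cells prestimulated 48 h with 10 uM forskolin, then exposed 48 h to chemicals in 0.1% DMSO final. Testosterone in medium quantified by MTBE extraction and HPLC-MS/MS; bidirectional fit versus DMSO, concentrations […] filtered by MTT-based maximum tolerated concentration.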

Assay [13] concerns the target Thyroid hormone receptor alpha (Rattus norvegicus) + Thyroid hormone receptor beta (Rattus norvegicus) (UniProt P18113+P63059). As to the kind of experiment: TOX21_TR_LUC_GH3_Agonist_Followup: Tox21 GH3 Thyroid Hormone Receptor Agonism Luciferase Follow-Up Assay (AID 2283939). A digest of the protocol:
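Rat GH3 cells (1,500/well) in serum-free assay medium, treated with 15-point series, 92 uM to 5 nM final, for 24 h at 37C. Luciferase via ONE-Glo luminescence; gain of signal fitted against DMSO, T3 positive control.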

Assay [14] has as its target THRA (gene 7067) (UniProt P10827). As to the kind of experiment: TOX21_TRA_COA_Agonist_Followup_ratio: Tox21 Thyroid Hormone Receptor alpha Agonism through Coactivator Recruitment Follow-Up Assay, Ratio (AID 2283948; active means hit-call score of the fitted dose curve at least 0.9, where 1 is the maximum; inactive means score below 0.9). A digest of the protocol:
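Agonist-mode biochemical TR-FRET with TRα LBD and SRC-2 coactivator peptide; activity expressed as percent of T3 response over DMSO baseline.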

Assay [15] has as its target THRB (gene 7068) (UniProt P10828). As to the kind of experiment: TOX21_TRB_BLA_Agonist_Followup_ratio: Tox21 Thyroid Hormone Receptor beta Agonism Beta-lactamase (BLA) Follow-Up Assay, Ratio (AID 2283954). A digest of the protocol:
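Human TRβ LBD–GAL4 DBD fusion in GeneBLAzer UAS-bla HEK293T cells; 11 concentrations in triplicate, 18 h at 37°C/5% CO2, T3 as agonist control. CCF4-AM substrate 2 h at room temperature; 460:530 nm ratio fitted for gain of signal versus DMSO.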

The target is the same in assay [16]. Briefly: TOX21_TRB_COA_Agonist_Followup_ratio: Tox21 Thyroid Hormone Receptor beta Agonism through Coactivator Recruitment Follow-Up Assay, Ratio (AID 2283963; active means hit-call score of the fitted dose curve at least 0.9, where 1 is the maximum; inactive means score below 0.9). A digest of the protocol:
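Cell-free TR-FRET coactivator recruitment: GST-tagged TRβ LBD (5.0 nM) with 0.10% BSA incubated with compound, then fluorescein-SRC-2 peptide (200 nM) and Tb-anti-GST antibody (2 nM) added. 520:495 nm ratio normalized to DMSO (0%) and T3 (100%).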

Assay [17] has as its target THRA (gene 7067) (UniProt P10827). Briefly: TOX21_TRA_COA_Antagonist_Followup_ratio: Tox21 Thyroid Hormone Receptor alpha Antagonism through Coactivator Recruitment Follow-Up Assay, Ratio (AID 2283953). An outline of the steps: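 This follow-up to the GH3 luciferase screen checks specificity in a cell-free format. It measures SRC-2 coactivator peptide binding to TRα LBD by TR-FRET and scores loss of ratio signal relative to DMSO.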

Assay [18] deals with THRB (gene 7068) (UniProt P10828). As to the kind of experiment: TOX21_TRB_BLA_Antagonist_Followup_ratio: Tox21 Thyroid Hormone Receptor beta Antagonism Beta-lactamase (BLA) Follow-Up Assay, Ratio (AID 2283958). A digest of the protocol: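 In this antagonist-mode follow-up, a stably integrated GAL4-TRβ LBD fusion drives a UAS-beta-lactamase reporter in HEK293T cells. Loss of ratio signal relative to DMSO after 18 h treatment indicates activity; parallel CellTiter-Glo flags cytotoxicity.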
THRB (gene 7068), sequence (P10828 whole entry, looked up, the tested form may be a part): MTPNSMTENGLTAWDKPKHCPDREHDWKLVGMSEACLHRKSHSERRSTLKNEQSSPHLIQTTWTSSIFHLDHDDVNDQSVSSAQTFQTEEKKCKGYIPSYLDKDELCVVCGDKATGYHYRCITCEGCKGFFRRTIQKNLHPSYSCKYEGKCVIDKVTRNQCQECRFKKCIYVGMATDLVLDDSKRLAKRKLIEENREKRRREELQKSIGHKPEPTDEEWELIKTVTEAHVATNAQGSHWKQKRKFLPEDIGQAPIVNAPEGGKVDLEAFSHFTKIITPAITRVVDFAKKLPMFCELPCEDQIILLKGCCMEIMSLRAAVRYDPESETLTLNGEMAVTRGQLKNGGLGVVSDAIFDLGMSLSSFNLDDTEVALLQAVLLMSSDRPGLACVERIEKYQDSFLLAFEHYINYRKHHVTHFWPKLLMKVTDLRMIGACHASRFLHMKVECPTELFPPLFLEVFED

Assay [19] can be described thus: TOX21_TRB_BLA_Antagonist_Followup_viability: Viability Assessment in the Tox21 Thyroid Hormone Receptor beta Antagonism Beta-lactamase (BLA) Follow-Up Assay (AID 2283961). An outline of the steps: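 In the same wells as the reporter read, cell health was gauged by CellTiter-Glo ATP luminescence, with signal loss indicating reduced viability. Cells had been exposed to test compounds for 18 h.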

Assay [20] is described as follows: TOX21_PR_LUC_Followup_Antagonist_viability: Viability Assessment in the Tox21 HEK293 Progesterone Receptor (PR) Antagonism Luciferase Follow-Up Assay (AID 2283940). An outline of the steps: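 Cellular ATP, measured with luciferase-coupled CellTiter-Glo, served as the viability endpoint after HEK293-PR-A-luc cells were exposed to test compounds for 16 h at 37C.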

THRA (gene 7067), sequence (P10827 whole entry, looked up, the tested form may be a part): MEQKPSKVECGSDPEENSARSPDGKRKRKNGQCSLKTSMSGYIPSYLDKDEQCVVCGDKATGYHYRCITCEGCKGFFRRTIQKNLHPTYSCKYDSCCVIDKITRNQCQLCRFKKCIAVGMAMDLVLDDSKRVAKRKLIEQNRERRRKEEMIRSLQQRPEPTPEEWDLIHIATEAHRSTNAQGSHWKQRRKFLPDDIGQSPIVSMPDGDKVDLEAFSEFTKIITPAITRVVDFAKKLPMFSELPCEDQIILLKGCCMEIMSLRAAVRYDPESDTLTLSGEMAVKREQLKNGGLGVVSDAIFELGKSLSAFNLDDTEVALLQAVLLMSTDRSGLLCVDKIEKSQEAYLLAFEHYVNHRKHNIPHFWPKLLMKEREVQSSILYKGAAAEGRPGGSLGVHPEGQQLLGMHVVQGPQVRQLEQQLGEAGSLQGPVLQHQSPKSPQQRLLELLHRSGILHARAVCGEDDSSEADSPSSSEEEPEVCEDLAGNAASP
Thyroid hormone receptor alpha (Rattus norvegicus) + Thyroid hormone receptor beta (Rattus norvegicus), sequence (P63059 whole entry, looked up): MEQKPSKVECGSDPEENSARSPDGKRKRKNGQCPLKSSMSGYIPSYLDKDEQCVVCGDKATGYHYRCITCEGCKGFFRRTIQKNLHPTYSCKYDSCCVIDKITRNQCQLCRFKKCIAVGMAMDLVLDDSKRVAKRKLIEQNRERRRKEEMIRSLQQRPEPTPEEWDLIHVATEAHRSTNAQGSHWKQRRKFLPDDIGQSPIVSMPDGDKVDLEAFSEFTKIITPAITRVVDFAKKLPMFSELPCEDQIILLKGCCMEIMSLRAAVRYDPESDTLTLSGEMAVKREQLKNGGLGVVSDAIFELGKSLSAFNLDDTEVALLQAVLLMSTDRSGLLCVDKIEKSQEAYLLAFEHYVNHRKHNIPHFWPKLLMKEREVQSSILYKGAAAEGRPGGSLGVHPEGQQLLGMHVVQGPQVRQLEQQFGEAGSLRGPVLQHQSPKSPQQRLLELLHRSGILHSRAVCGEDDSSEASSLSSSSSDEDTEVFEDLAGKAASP
Thyroid hormone receptor alpha (Rattus norvegicus) + Thyroid hormone receptor beta (Rattus norvegicus), sequence (P18113 whole entry, looked up): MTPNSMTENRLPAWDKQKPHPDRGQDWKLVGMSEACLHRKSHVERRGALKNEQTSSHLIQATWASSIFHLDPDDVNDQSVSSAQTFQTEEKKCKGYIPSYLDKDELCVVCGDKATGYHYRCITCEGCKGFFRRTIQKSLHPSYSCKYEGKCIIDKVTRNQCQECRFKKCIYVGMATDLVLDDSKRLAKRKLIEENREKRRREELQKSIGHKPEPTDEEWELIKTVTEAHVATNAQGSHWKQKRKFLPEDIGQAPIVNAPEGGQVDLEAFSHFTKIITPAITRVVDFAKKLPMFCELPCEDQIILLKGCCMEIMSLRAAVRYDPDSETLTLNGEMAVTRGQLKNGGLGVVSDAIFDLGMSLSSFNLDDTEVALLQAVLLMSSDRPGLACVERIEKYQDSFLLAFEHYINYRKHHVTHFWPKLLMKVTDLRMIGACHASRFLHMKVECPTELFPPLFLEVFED

One may read the AC50 as the concentration giving half of the maximal activity seen. Take `CC[C@H](c1ccc(O)cc1)[C@@H](CC)c1ccc(O)cc1`: the result in [1], in [3], in assay [4] and in [5] was inactive. For the same molecule, the AC50 in assay [2] is 9.17 µM (active); in assay [6] it was 16.2 µM (active).
`Cc1cc(CCN2CCN(c3nsc4ccccc34)CC2)cc2c1NC(=O)CC2(C)C`: the AC50 in assay [7] is 2.65 µM (active); in [8], 7.31 µM (active); in assay [9], 3.98 µM (active); in assay [10], 0.584 µM (active); in assay [11], 4.93 µM (active). Besides, the outcome in assay [12] was inactive.
For the molecule `O=C(O)Cc1cc(I)c(Oc2cc(I)c(O)c(I)c2)c(I)c1`, the AC50 was 0.00668 µM (active) in [13], 0.276 µM (active) in assay [14], 0.0242 µM (active) in [15] and 0.246 µM (active) in assay [16].
Take `C#C[C@]1(O)CC[C@H]2[C@@H]3CCC4=CC(=O)CC[C@@H]4[C@H]3CC[C@@]21C`: the outcome in [17], in assay [18] and in assay [19] was inactive.
`CC(C)(C)c1cc(C(C)(C)C)c(O)c(C(C)(C)C)c1`: the result in [13], in [14], in assay [15] and in [16] was inactive.
`c1ccc2cc3c(ccc4ccccc43)cc2c1`: the result in [1], in assay [3], in assay [4] and in [5] was inactive. Also, the AC50 in assay [2] is 21.8 µM (active).
For the molecule `c1ccc2c(c1)Cc1ccccc1-2`, the molecule was classed as inactive in assay [7], in [8], in assay [9], in assay [10] and in assay [11].
Consider `C[C@@H]1C[C@H]2[C@@H]3CCC4=CC(=O)C=C[C@]4(C)[C@@]3(F)[C@@H](O)C[C@]2(C)[C@@]1(O)C(=O)COP(=O)(O)O`, for which the result in [2], in assay [3], in assay [4] and in [20] was inactive.

The values above are taken from PubChem BioAssay (EPA / NIEHS).
